Source: PubChem BioAssay
The list is not random: actives were taken first. Their share in the collection is about 1.1%.
HTR5A ag ctr: HTR5A agonists in luminescence cell assay, primary screen, counter-screen for OPRM1-OPRD1 heterodimer agonist project, full-deck HTS | AID 504692, 2011 | cell-based | 340,000 tested, 0.61% active | 5-hydroxytryptamine receptor 5A (Homo sapiens), P47898 | activation, % at 9.3 µM; in the data active means activation mostly above about 9.5%, no sharp cut-off; inactive means mostly below about 7.6%;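 further: 0% = cells with vehicle only and 100% = reference agonist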
Target sequence (P47898 whole entry, looked up): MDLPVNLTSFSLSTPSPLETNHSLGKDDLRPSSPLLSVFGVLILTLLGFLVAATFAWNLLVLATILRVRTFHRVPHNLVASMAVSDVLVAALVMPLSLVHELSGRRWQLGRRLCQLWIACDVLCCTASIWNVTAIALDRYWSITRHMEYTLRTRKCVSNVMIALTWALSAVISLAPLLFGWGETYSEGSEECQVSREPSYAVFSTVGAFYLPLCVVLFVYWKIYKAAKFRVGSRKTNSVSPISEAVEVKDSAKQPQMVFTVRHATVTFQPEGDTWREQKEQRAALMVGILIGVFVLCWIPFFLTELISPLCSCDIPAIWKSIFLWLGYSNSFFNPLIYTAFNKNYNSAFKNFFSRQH
HTR5A inv ag: HTR5A inverse agonists in luminescence cell assay, primary screen, counter-screen for OPRM1-OPRD1 heterodimer inverse agonist project, full-deck HTS. HTR5A cell line, inverse agonism. inhibition, % at 9.3 µM. 340,000 tested, 0.083% active; in the data active means inhibition mostly above about 23%, no sharp cut-off; inactive means mostly below about 18%;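 further: 0% = cells with DMSO and 100% = no-cell wells with DMSO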
MOR-DOR inv ag: inverse agonists of MOR-DOR heterodimerization, primary screen, cell-based, luminescence. Mu-type opioid receptor (Homo sapiens) + Delta-type opioid receptor (Homo sapiens), …. cell-based MOR-DOR heterodimer luminescence, inverse agonism. inhibition, % at 9.3 µM. 340,000 tested, 0.21% active; in the data active means inhibition above about 22%, passing the limit was not always enough;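 further: 0% = cells with DMSO and 100% = wells without cells with DMSO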
MOR-DOR ag-1: agonists of OPRM1-OPRD1 heterodimerization, primary screen, cell-based, luminescence; cells; activation, % at 9.3 µM; 340,000 tested, 0.3% active; AID 504326, 2011;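 further: 0% = vehicle-treated cells and 100% = reference agonist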
MOR-DOR ag-2: OPRM1-OPRD1 heterodimerization promoters, counter-screen for HTR5A agonist project, cell-based, luminescence; shares compounds with HTR5A ag ctr; U2OS counter-screen cells, complementation luminescence, 3 h; activation, % at 9.3 µM; 800 tested, 13% active
HTR5A ag conf: HTR5A agonists, retest of hits, confirmation, cell-based, luminescence. shares compounds with HTR5A ag ctr. HTR5A agonist cell assay. activation, % at 9.3 µM. AID 504915, 2011. 800 tested, 17% active; in the data active means activation above about 17%;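 further: 0% = cells with vehicle only and 100% = full reference agonist response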
* marks the source's active call; other numbers are inactive results; . = no result given. Unless noted, no stated cut-off is given here; in the data, active means activation above about 18%; inactive means the rest.

SMILES	HTR5A ag ctr	HTR5A inv ag	MOR-DOR inv ag	MOR-DOR ag-1	MOR-DOR ag-2	HTR5A ag conf
CC[C@@H](CO)NC(=O)[C@@H]1C=C2c3cccc4[nH]cc(c34)C[C@H]2N(C)C1	91*	-198	-59	11	2	84*
Cc1cc(O)c2c(c1)OC(C)(C)C1=C2CC(C)CC1 (stereo not drawn)	15*	-25	-62	12	7	5
CCC(CO)NC(=O)C1C=C2c3cccc4[nH]cc(c34)CC2N(C)C1 (stereo not drawn)	75*	-267	-48	9	1	88*
COc1ccc(OC)c(N=Cc2c(O)[nH]c(=O)[nH]c2=O)c1	-3	11	6	-1	.	.
c1ccc2c(NC3=NCCS3)cccc2c1	18*	-43	-12	3	1	21*
C=CCn1c(O)c(/C(C)=N/N2CCCCC2)c(=O)[nH]c1=O	20*	-51	17	-3	17	9
CC(C)CN(CC(C)C)C(=O)C1C2c3ccccc3C(c3ccccc32)C1C(=O)O (stereo not drawn)	5	3	2	0	.	.
COc1ccc2[nH]cc(CCN)c2c1	60*	10	3	-1	9	-4
OCCNCCc1c[nH]c2ccc(OCc3ccccc3)cc12	3	-13	-5	1	.	.
Cc1cc(O)c2c3c(c(=O)oc2c1)CCC(C)C3 (stereo not drawn)	1	-2	11	-2	.	.
CN(C)P(=O)(N(C)C)N1CC1	1	-6	16	-3	.	.
COCCCn1c(N)c(C(=O)OCCOC)c2nc3ccccc3nc21	-3	7	20	-5	.	.
